# Autofluor counter: counter-screen for toxin protease inhibitors: compound fluorescence. fluorescence intensity (concentration not given with the values). AID 624483. compound autofluorescence counterscreen, microsphere flow cytometry; stronger effect = higher value. 360,000 tested, 3.1% active; in the data active = fluorescence intensity above about 16000; inconclusive = no clear call, values can overlap the other calls
# GDH-TPI inh: inhibits GDH-TPI coupling enzymes, artifact for Mtb FBA screen; GDH-TPI coupled enzyme counterscreen, NADH absorbance; inhibition, % at 4.8 µM; 360,000 tested, 1.2% active; in the data active = inhibition above about 30%
# BoNT-F LC inh: blocks Botulinum neurotoxin F light chain protease; 360,000 tested, 0.22% active; Multiplex microsphere protease cleavage assay, flow cytometry; inhibition, % at 10 µM; AID 588497; in the data active = inhibition above about 35%, passing the limit was not always enough; inconclusive = no clear call, values can overlap the other calls
# Anthrax LF inh2: inhibitors of Bacillus anthracis lethal factor protease | P15917 | multiplex microsphere protease cleavage assay, LF | inhibition, % at 10 µM | 360,000 tested, 0.12% active | AID 588501
# BoNT A protease: inhibitors of Botulinum neurotoxin A light chain protease; multiplex microsphere protease substrate cleavage, flow cytometry; inhibition, % at 10 µM; 360,000 tested, 0.17% active
# FBA Mtb inh: Mtb fructose-bisphosphate aldolase inhibition; 360,000 tested, 2.3% active; AID 588726; purified M. tuberculosis FBA, fluorescence read-out; inhibition, % at 1 µM; in the data active = inhibition above about 27%
# Target sequence (P9WQA3 whole entry, looked up): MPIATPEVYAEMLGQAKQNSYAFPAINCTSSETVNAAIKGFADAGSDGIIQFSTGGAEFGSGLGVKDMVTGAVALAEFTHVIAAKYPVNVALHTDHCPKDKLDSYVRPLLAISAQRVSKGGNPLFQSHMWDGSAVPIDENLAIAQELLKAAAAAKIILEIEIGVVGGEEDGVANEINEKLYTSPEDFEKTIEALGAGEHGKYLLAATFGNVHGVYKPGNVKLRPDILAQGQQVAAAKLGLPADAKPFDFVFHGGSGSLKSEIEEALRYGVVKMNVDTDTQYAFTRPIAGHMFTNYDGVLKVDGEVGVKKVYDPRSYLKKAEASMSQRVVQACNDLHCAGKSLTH
# Numbers stand for hits; i = inactive; ? = inconclusive; nt = not tested or not shown; + = active, no number. Most compounds without a hit are left out; they make up all but 6.6% or so of the library. Rule as the data show it, unless noted: active = inhibition above about 30%; inconclusive = no clear call, values can overlap the other calls; inactive = below that.
SMILES,Autofluor counter,GDH-TPI inh,BoNT-F LC inh,Anthrax LF inh2,BoNT A protease,FBA Mtb inh
CCS(=O)(=O)N1Cc2ccccc2CC1C(=O)N1CCN(c2cccc(C)c2C)CC1 (stereo unspecified),23317,i,i,i,i,i
O=C1NC[C@H](CCCCN2C[C@H](Cc3ccc(O)cc3)N(CCc3ccc(O)cc3)C(=O)C2=O)N(CCc2ccccc2)C1=O,i,nt,i,i,i,nt
O=C(CSc1nnc(CCCN2C(=O)c3cccc4cccc(c34)C2=O)n1-c1ccccc1)NCCCN1CCOCC1,i,i,i,i,i,i
NS(=O)(=O)c1cccc(NC(=O)COC(=O)C2(c3cccc(F)c3)CCCC2)c1,i,i,i,i,i,i
COc1cc2c(cc1OC)C(CCc1ccccc1)=NCC2,nt,i,nt,nt,nt,158
COc1ccc(C(=O)N(CC2CCCO2)C(C(=O)NC2CCCC2)c2ccc(Cl)cc2)cc1OC (stereo unspecified),21196,i,i,i,i,i
COc1ccc(CNC(=O)OC2CC3CC2[C@H]2CCCCN2C3=O)cc1 (stereo partly specified),i,nt,i,i,i,nt
C=CCn1cnc2c(c1=O)c1nc3ccccc3nc1n2/N=C/c1cccc(OC)c1,21328,i,i,i,?,i
CN(CCO)c1nc(N)c(C#N)c(CC#N)c1C#N,i,34,i,i,i,i
O=C(O)c1ccccc1C(=O)NCc1cccnc1,i,i,i,i,i,i
O=C(CSc1nnc(-c2ccco2)o1)c1ccc(F)c(F)c1,21701,i,i,i,i,i
CCOC(=O)C(CC)Sc1nnc2n1C(C)(C)Cc1ccccc1-2 (stereo unspecified),i,i,i,i,i,i
Cn1c(CSc2nc3ccccc3s2)nc2ccccc21,22150,i,i,i,i,i
CCc1ccccc1NC(=O)c1cc2ncc(Br)cn2n1,21333,i,i,i,?,i
COc1ccc(C(C)(C)C)cc1NC(=O)c1ccoc1C,21536,i,i,i,i,i
Cc1ccccc1OCc1nc(C#N)c(N2CCCC2)o1,i,i,i,i,i,i
CCOC(=O)c1c(C)[nH]c(C(=O)C(C)Cl)c1C (stereo unspecified),i,i,i,i,i,i
O=C(N/N=C/C(Cl)=C/c1ccccc1)c1cnccn1,i,86.4,i,i,i,i
N#Cc1ccc(CSc2nnc(-c3cnccn3)o2)cc1,i,i,i,i,i,i
COC(=O)COc1cccc(NC(=O)c2ccccc2)c1,24578,i,i,i,?,i
COc1cc2c(c(OC)c1OC)C(c1ccccc1C)CC(=O)O2 (stereo unspecified),i,i,i,i,i,i
O=S(=O)(c1ccc(Br)cc1)N1CCn2c(nc3ccccc32)C1,i,i,i,i,i,i
Cc1oc2c(CN3CCCC3)c(O)ccc2c(=O)c1-c1ccc(Cl)cc1,i,i,i,i,i,86
C#CCn1c(S(=O)(=O)Cc2ccc(C)cc2)nc(-c2ccccc2)c1-c1ccccc1,17325,i,i,i,i,i
Cn1c(CNC(=O)CNC(=O)c2ccccc2F)cc(=O)n(C)c1=O,i,i,i,i,i,i
SMILES,Autofluor counter,GDH-TPI inh,BoNT-F LC inh,Anthrax LF inh2,BoNT A protease,FBA Mtb inh
COc1cccc(-c2nc3ccc(O)cc3c(=O)o2)c1,23859,i,i,i,?,i
CCOC(=O)C1=CCN(S(=O)(=O)c2ccc(C)cc2)C1c1cccc(F)c1 (stereo unspecified),i,nt,i,i,i,i
O=C(c1cccc(Cl)c1)N1CCC(N2CCC(C(=O)N3CCCC3)CC2)CC1,i,i,i,i,i,i
COc1cccc(C2Nc3ccccc3NC3=C2C(=O)CC(C)(C)C3)c1OC (stereo unspecified),i,35,?,i,i,i
CCOC(=O)c1nc2sc3c(c2c(=O)[nH]1)CCCC3,i,i,i,i,i,181.0
COc1ccc(Cl)cc1NC(=O)CSc1nc2ccsc2c(=O)n1CC1CCC(C(=O)O)CC1 (stereo unspecified),i,i,i,i,i,i
COC(=O)c1ccc2c(C)c(C3(O)CCCCC3)[nH]c2c1,i,i,i,i,i,+
Cc1cccc(Cn2ncc(Cl)c(Cl)c2=O)c1,16414,i,i,i,i,i
CC(=O)c1c(C)n(CCO)c2ccc(O)cc12,i,i,i,i,i,i
C[C@@H]1CN([C@@H](C)CO)C(=O)CCCn2nncc2CO[C@H]1CN(C)C(=O)Nc1cccc2ccccc12,i,i,i,i,i,29
NC(=O)c1nsc(C(=O)N(c2ccccc2)C(C(=O)NCC2CCCO2)c2ccc(F)cc2)c1N (stereo unspecified),i,i,i,i,i,i
OC[C@@H](O)C1OC2NC(=S)OC2C1O (stereo partly specified),i,i,i,i,i,i
COC(=O)c1sc(NC(=S)NNC(=O)c2c(Br)c(C)nn2C)c(C(=O)OC)c1C,i,52.6,i,i,i,i
CCCCN(C=O)c1c(CC)nc2ccc(C(=O)N3CCCCC3)cn12,i,i,i,i,i,i
O=C(COC(=O)c1cncc(Br)c1)NC1CCCC1,i,i,i,i,i,i
Cc1onc(-c2c(F)cccc2Cl)c1C(=O)NCCCN1CCOCC1,20261,i,i,i,?,i
CCn1c2ccccc2c2nnc(SCC(=O)Nc3ncccn3)nc21,21373,i,i,i,?,i
CCOC(=O)c1[nH]c2ccc(OC)cc2c1NS(=O)(=O)c1ccc(OC)cc1OC,i,i,i,i,i,i
CCOc1cc(NC(=S)NCC2CCCO2)c(OCC)cc1NC(=O)c1ccccc1C (stereo unspecified),i,i,i,i,i,i
CCSc1nnc([C@@H](N)Cc2ccccc2)o1,21095,i,i,i,i,i
COCCNC(=O)CSc1nnc(-c2ccccc2F)n1Cc1ccccc1,i,i,i,i,i,i
CCCSc1nc(C)c(C(C)=O)cc1C#N,i,i,i,i,i,i
CCCCCCCCC(=O)NNC(=O)c1c(O)c2ccccc2n(CC)c1=O,i,i,39.3,i,i,i
COc1cc(C(=O)OCC(=O)NC2CCCC2)cc(NC(=O)c2ccco2)c1OC,20665,i,i,i,i,i
Oc1ccc(N=Nc2n[nH]c(-c3ccc(Cl)cc3)n2)cc1,i,i,i,i,i,i
CCOc1ccc(N2CC(C(=O)NCCc3ccc(S(N)(=O)=O)cc3)CC2=O)cc1 (stereo unspecified),i,i,i,i,i,i
CCOc1cc(NC(=S)Nc2ccccc2OC)c(OCC)cc1NC(=O)c1ccccc1C,16184,i,i,i,i,i
O=Cc1ccc(N2CCCCCC2)cc1,i,34,i,i,i,i
CCOc1ccc(N=Nc2c(C)noc2C)cc1,i,i,i,i,i,i
CCN(CC(=O)Nc1c(F)cccc1F)C(=O)c1ccc(S(=O)(=O)N(CC)c2ccccc2)cc1,i,i,i,i,i,i
